SNCA expr inh – SNCA gene expression inhibition. 0.17% of 140,000 active. Potency, µM (doses to about 57.2 µM), for inactives: top-dose activity change, negative = inhibition, usual class: inhibitors. HEK-293 SNCA-luciferase knock-in, luminescence, 24 h;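 further: potency means the concentration at half of the fitted maximal effect; plate controls were DMSO cells for no effect and cell-free wells for full effect; nearly all actives have a fitted effect of over 45% in size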
IP6K1 inhibitor – blocks human inositol hexakisphosphate kinase 1 | Q92551 | IP6K1 kinase, ADP-Glo luminescence, 2 h; hits give low values | activity change, % (series mostly up to about 58 µM) | 0.81% of 140,000 active; in the data active means activity change below about -25%; further: on the % scale 0 is the no-effect control and ±100 the full control effect
Target sequence (Q92551 whole entry, looked up): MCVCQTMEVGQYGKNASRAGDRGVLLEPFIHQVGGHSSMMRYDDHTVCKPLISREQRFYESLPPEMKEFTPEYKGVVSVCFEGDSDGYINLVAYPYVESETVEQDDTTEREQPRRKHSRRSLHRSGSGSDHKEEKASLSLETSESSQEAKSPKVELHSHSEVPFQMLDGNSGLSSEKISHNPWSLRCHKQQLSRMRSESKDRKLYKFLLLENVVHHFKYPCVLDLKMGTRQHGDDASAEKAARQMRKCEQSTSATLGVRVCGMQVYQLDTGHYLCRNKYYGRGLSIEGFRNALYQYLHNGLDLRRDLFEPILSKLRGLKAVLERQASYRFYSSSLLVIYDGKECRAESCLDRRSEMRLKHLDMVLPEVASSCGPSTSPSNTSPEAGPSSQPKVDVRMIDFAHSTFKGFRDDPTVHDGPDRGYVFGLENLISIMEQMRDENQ
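ADP-Glo luminescence measures ADP made by human IP6K1 during a 2 h RT reaction with ATP/IP6 (mix at 1.3 mM/130 uM); top library doses 57.5 and 19.1 uM final.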
HEK293 viab – counter-screen for SNCA expression inhibitors: cell viability; HEK-293-SNCA-luc viability, GF-AFC fluorescence, 24 h; 0.12% of 150,000 active; Potency, µM (titrated, usually from 57.1 µM), for inactives: top-dose activity change, negative = cytotoxicity, usual class: cytotoxic;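 further: potency means the concentration at half of the fitted maximal effect; 0% = DMSO-treated cells and -100% = medium-only wells without cells; nearly all actives have a fitted effect of over 30% in size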
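HEK-293-SNCA-luc cells (1500/well) plated 24 h, then exposed 24 h to a dilution series; GF-AFC added 30 min at 37C, fluorescence 405/540 nm; normalised to medium-only and DMSO wells, Hill fit.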
KDM5B inh – inhibitors of human KDM5B histone demethylase. Q9UGL1. KDM5B demethylase, FDH-coupled NADH fluorescence (FDH is formaldehyde dehydrogenase). Potency, µM (top dose mostly 57.7 µM), hits mostly inhibitors. 2.6% of 220,000 active. AID 1347165; further: potency means the concentration at half of the fitted maximal effect; 0% is about no effect; nearly all actives have a fitted effect of over 70% in size
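KDM5BΔAP (200 nM final) in 50 mM HEPES pH 7.5, 0.01% Tween-20 was preincubated 10 min at RT with compound over a concentration range. Substrate mix (H3K4me3 12.5 µM, α-KG 25 µM, Fe²⁺, ascorbate, NAD⁺, FDH) was added, and NADH fluorescence change over 30 min gave dose-response curves.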
An asterisk follows results filed as active; i = inactive; ? = inconclusive; · = no result given; [ ] = another dose, or the depositor's remark. Most compounds without a hit are left out; they make up all but 2.9% or so of the library. Unless noted, the call rests on the fitted dose curve; in most records, active means well fitted curve in the direction sought with a large enough effect; inconclusive means small, poorly fitted or top-dose-only effect, or another doubt; inactive means no such curve, though single readings can be large; an effect the other way counts as inactive or inconclusive.

SMILES	SNCA expr inh	IP6K1 inhibitor	HEK293 viab	KDM5B inh
O=[S+]([O-])(NC1CCN(c2nccc(Nc3ccccc3F)n2)CC1)c1cccs1	22%	-7	-6%[12.5 µM]	·
O=C(CCC[C@H]1NC[C@@H]2CC1CN(Cc1ccccc1)C2)N1CCCC1	-10%	-7	-14%	i
C=CCOc1c(OC)ccc2c1CN(CC=C)C(=O)CCN2C[C@@H](O)COCc1ccccc1	·	-7	·	·
CCc1ccc(CNc2ncncc2-c2nc(-c3ccccc3)no2)cc1	-1%	-7	14%	28µM*
CCCN1CCN(C(=O)Cn2c(C)ccc(NC(=O)Nc3ccccc3)c2=O)CC1	13%	2	7%	25µM*
CC(=O)N1C[C@H](NC(=O)c2cc3c(n(C)c2=O)CCCC3)[C@@H](C2CC2)C1	1%	20	9%	28µM*
COc1ccc2[nH]c3c(c2c1)CCN(C)C31CCN(C(=O)c2cn(C)cn2)CC1	-7%	-3	-6%[12.5 µM]	25µM*
Fc1ccccc1-c1cnc2n[nH]c(-c3ccccc3)c2n1	?	6	-13%[87.6 µM]	32µM*
CC(C)(C)OC(=O)N1CC(Nc2ccccc2O)C1	130%[87.6 µM]	-5	4%[87.6 µM]	100µM*
Cc1ccc(C(=O)NCc2nnc3ccc(-c4ccccc4)nn23)c(C)c1	?	8	-17%	28µM*
Cc1ccc(-c2cc(C(=O)N3CCOCC3)on2)cc1	·	·	·	i
CC(C)COC(=O)N1C[C@@H](CO)[C@@H]2Oc3c(F)cccc3[C@@H]21	·	12	·	·
O=C(c1ccc2cc[nH]c2c1)N1CCN(C(=O)c2nnn3c2COC(c2ccccc2)C3)CC1 (centres undefined)	5%	0	-14%	?
Cc1ccc(CSc2nc3ccncc3n2Cc2nc(-c3ccccc3C)oc2C)cc1	10µM*	-4	-1%	?
NS(=O)(=O)c1ccc(N/N=C/c2cccc(Cl)c2)c([N+](=O)[O-])c1	·	·	·	i
COc1ccccc1-c1ccnc(N[C@H]2CO[C@H]3[C@@H]2OC[C@@H]3NC(=O)c2ccccc2)n1	-16%[87.6 µM]	-8	-2%[87.6 µM]	35µM*
CCCCCCCC(=O)c1ccc(O)cc1	·	·	·	i
CCc1noc(-c2ccn3c(CNC(=O)c4ccc(OC)cc4)nnc3c2)n1	?	4	-10%	14µM*
COc1ccc2c(CN(C)CCOc3cc(C)cc(C)c3)cc(=O)oc2c1	·	·	·	i
COc1cccc(-c2cc3c(ccn3Cc3cccnc3)c(C3=CCOCC3)n2)c1OC	-12%[87.6 µM]	10	-14%[87.6 µM]	28µM*
Cc1ccccc1-c1[nH]nc2ncc(-c3cccc(O)c3)nc12	-12%[87.6 µM]	4	-18%[87.6 µM]	?
CN(c1ccccc1)c1cc(=O)c2ccnc(NCC3CCOCC3)c2o1	-7%[87.6 µM]	-22	-9%[87.6 µM]	i
O=C(NCc1ccccc1Cl)c1ccc2nnc(-c3ccoc3)n2c1	2%[87.6 µM]	-6	0%[87.6 µM]	·
O=C(Cc1cccc(Cl)c1)N1CCNc2cnc(Nc3cccc(C(F)(F)F)c3)nc2C1	?	-14	-20%	?
CCN(CC)c1cc(CCC(=O)N2CCC(COC)CC2)ccn1	-17%	-11	-6%	25µM*
SMILES	SNCA expr inh	IP6K1 inhibitor	HEK293 viab	KDM5B inh
COc1ccc(CCC(=O)N2CCCC(Cn3c(C)cnc3-c3ccncc3)C2)cc1 (centres undefined)	17%	15	2%	·
COc1ccc(CNC(=O)C[C@@H]2c3nc(NC(=O)c4c(F)cccc4F)sc3C[C@@H]3[C@](C)(CO)[C@H](O)CC[C@]32C)cc1	-5%	-10	0%	28µM*
COc1ccc(-c2noc([C@@H]3Cc4nc[nH]c4CN3Cc3ccc(C)cc3)n2)cc1	?	5	?	?
CN(Cc1ccccn1)c1ccc(-c2nc(Cc3ccc(F)cc3)no2)cn1	33%	1	-4%	?
Clc1ccccc1Nc1cnc2ccc(N3CCOCC3)nn12	-26%[87.6 µM]	3	-1%[87.6 µM]	32µM*
Cc1cc2cc(-c3c(C)noc3C)nc(Nc3ccccc3)c2o1	21%[87.6 µM]	3	-24%[87.6 µM]	40µM*
COCCCn1c(=O)c(C(=O)N2CCN(C(=O)c3ccccc3OC)CC2)nc2cccnc21	-10%	4	8%	·
COc1ccc(-c2[nH]nc3ncc(-c4cccnc4OC)nc23)c(C)c1	1%[87.6 µM]	8	6%[87.6 µM]	35µM*
COCCNc1ncnc2c1CN(C1CCNCC1)C(=O)CN2C	-5%	3	9%	50µM*
O=C(Cn1cc(C(=O)c2ccccc2)c2ccccc21)NCc1ccccc1	·	·	·	i
O=C(O)CCC(=O)N1CCC2(CC1)Cc1ccccc1N(C(=O)c1ccc(Cl)cc1)C2	11%	-6	-12%	i
COc1cccc(-c2cn3cc(C(=O)NCCCc4ccccc4)nc3s2)c1	?	7	-26%	·
CCc1noc(-c2cccn3c(CNC(=O)c4cc(C)ccc4C)nnc23)n1	-25%	22	1%	10µM*
COCc1cccc(-c2n[nH]c3c2CC(=O)N(CC2CC2)C3)c1	20%[87.6 µM]	2	-2%[87.6 µM]	i
O=C(NCCCN1CCCC1)c1ccc(-c2ccc(N3CCCCC3)nc2)cc1	21%	20	0%	22µM*
Cc1ccc(Cn2c(Oc3ccc(F)cc3)nc3c2c(=O)n(C)c(=O)n3C)cc1	·	·	·	i
CN(C)c1ccc(C(=O)C(=O)c2ccccc2)cc1	·	·	·	i
Cc1ccc(-c2cc3c(=O)n(CCNC(=O)c4ccc(N(C)C)cc4)ccn3n2)cc1C	52%	-10	1%	28µM*
NC(=O)CN1CCC(C(=O)NCc2cn3cccnc3n2)CC1	-21%	21	0%	28µM*
CN(C)C(=O)c1nc(-c2cccc(C(F)(F)F)c2)c2ccccn12	11%[87.6 µM]	0	-15%[87.6 µM]	35µM*
O=C(Nc1ccc(Cl)cc1)NC1CCN(Cc2cccc(-c3cccs3)c2)CC1	?	4	-4%[12.5 µM]	·
Cc1cnc2c(C(=O)NCc3cccnc3Oc3ccccc3)cnn2c1	125%	4	-10%	?
Cc1ncc(CO)c(CN2CCCC23Cc2ccccc2CNC3=O)c1O (centres undefined)	-3%	-8	8%	79µM*
COc1cccc(-c2ccc(C(=O)NCCNC(=O)C(C)C)cc2)c1	·	-5	·	·
COc1ncccc1-c1cnc2[nH]cc(CC(=O)Nc3cc(C)nn3C)c2c1	12%[87.6 µM]	-13	-6%[87.6 µM]	40µM*
O=C(NCc1ccccc1)c1ccc2nnc(-c3cccnc3)n2c1	25µM*	20	-29%	·
COc1ccc(-c2c(C)oc3cc(OCCN4CCN(C)CC4)ccc3c2=O)cc1	·	·	·	i

Compound activity as filed in PubChem BioAssay.
